Laboratory results: PubChem BioAssay (Tox21)
Values joined by “and” are separate entries in the source; they are usually repeats but may differ in a detail not shown here. Identical values can stand only once. Unmarked numbers belong to inactive results. Results filed as inconclusive are left out. A call without a number means that no potency is given here. Active and inactive are the calls of the source. Unless noted, calls come from the whole dose curve; as a rule, active = well fitted curve in the direction sought with a large enough effect in the repeat runs; inconclusive = weak or mixed curves; inactive = no such curve, though single readings can be large; an effect the other way counts as inactive or inconclusive.

Tests used:
[1] = qHTS assay to identify small molecule HDAC inhibitors (AID 1259364);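 note: wild-type HCT-116 cells with endogenous class I/II HDAC activity; top concentration of the series differs between compounds; nearly all actives have a fitted effect of over 45% in size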
How it was run: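 Relative class I and II HDAC activity is taken from the luminogenic signal in HCT-116 cells, with compound exposure 2 hr and reagent development 30 min at room temperature.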

[2] = qHTS assay to identify small molecule HDAC inhibitors - cell viability counter screen (AID 1259365); note: series mostly up to about 92 µM; nearly all actives have a fitted effect of over 50% in size
How it was run: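 Following a 2hr exposure of overnight-plated wild-type HCT-116 cells to DMSO-delivered compounds, CellTiter-Glo was added and luminescence recorded after 30min at room temperature.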

[3] = qHTS assay to identify small molecule agonists of the sonic hedgehog signaling (Shh) pathway - cell viability counter screen (AID 1259366); note: nearly all actives have a fitted effect of over 50% in size; note: potency is the fitted concentration of half-maximal effect
How it was run: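 After a 4hr attachment at 37C, NIH/3T3 cells bearing an integrated Gli1-driven luciferase reporter were dosed with compounds. Treatment lasted 24hr, with the final hour including CellTiter-Fluor for a fluorescence viability measurement.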

[4] = qHTS assay to identify small molecule antagonists of the sonic hedgehog signaling (Shh) pathway - cell viability counter screen (AID 1259367); note: nearly all actives have a fitted effect of over 55% in size; note: potency is the fitted concentration of half-maximal effect
How it was run: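 Using CellTiter-Fluor, viability of Gli1-Luc reporter 3T3 cells is read by fluorescence in the wells used for the Shh luciferase assay. Treatment lasts 23 hr with conditioned medium, then reagent 1 hr at 37C.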

[5] = qHTS assay to identify small molecule agonists of the sonic hedgehog signaling (Shh) pathway (AID 1259368; calls by dose curve;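 note: NIH/3T3-derived 3T3Gli1-Luc cells carrying a stable Gli1-driven firefly luciferase reporter; series mostly up to about 92 µM; nearly all actives have a fitted effect of over 15% in size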)
How it was run: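 Mouse fibroblast (NIH/3T3) reporter cells with stably integrated Gli1-Luc were treated 24 hr with compound; firefly luciferase luminescence served as the read-out.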

[6] = qHTS assay to identify small molecule antagonists of the sonic hedgehog signaling (Shh) pathway (AID 1259369; calls by dose curve; note: nearly all actives have a fitted effect of over 45% in size; note: potency is the fitted concentration of half-maximal effect)
How it was run: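 Conditioned medium drives Shh signalling in 3T3Gli1-Luc cells; compounds in DMSO co-applied, 24hr at 37 C, then luciferase luminescence.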

[7] = qHTS assay to identify small molecule phospholipidosis (PLD) inducers (AID 1259344; active = well fitted curve in the direction sought with a large enough effect; an effect the other way counts as inactive or inconclusive)
How it was run: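 Fluorescent phospholipid staining (LipidTOX Red) measured by automated microscopy in fixed HepG2 cells after 24 h treatment; nuclei counterstained with Hoechst 33342; amiodarone as reference inducer.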

[8] = biological target: Estrogen receptor beta (Homo sapiens) (UniProt Q92731); assay: qHTS assay to identify small molecule agonists of the estrogen receptor beta (ER-beta) signaling pathway (AID 1259377; active = well fitted activation curve with a large enough effect in the signal ratio in the repeat runs, not every such curve was filed as active; the % refers to the signal ratio)
How it was run: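 In HEK293T cells bearing a UAS-beta-lactamase reporter under ER-beta control, DMSO-delivered compounds were incubated for 16 hr at 37C. Activity was detected as fluorescence 2 hours after LiveBLAzer B/G FRET substrate addition.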

[9] = biological target: Estrogen receptor (Homo sapiens) (UniProt P03372); assay: qHTS assay to identify small molecule antagonists of the estrogen receptor alpha (ER-alpha) signaling pathway using the BG1 cell line in the presence of 0.1 nM 17-beta-estradiol (AID 1259244); note: nearly all actives have a fitted effect of over 50% in size; note: potency is the fitted concentration of half-maximal effect
How it was run: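 VM7Luc4E2; 4xERE-luciferase; 0.1 nM E2 final; 22 h co-incubation, 37C; ONE-Glo luminescence after 30 min at room temperature.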

Estrogen receptor (Homo sapiens), sequence (P03372 whole entry, looked up): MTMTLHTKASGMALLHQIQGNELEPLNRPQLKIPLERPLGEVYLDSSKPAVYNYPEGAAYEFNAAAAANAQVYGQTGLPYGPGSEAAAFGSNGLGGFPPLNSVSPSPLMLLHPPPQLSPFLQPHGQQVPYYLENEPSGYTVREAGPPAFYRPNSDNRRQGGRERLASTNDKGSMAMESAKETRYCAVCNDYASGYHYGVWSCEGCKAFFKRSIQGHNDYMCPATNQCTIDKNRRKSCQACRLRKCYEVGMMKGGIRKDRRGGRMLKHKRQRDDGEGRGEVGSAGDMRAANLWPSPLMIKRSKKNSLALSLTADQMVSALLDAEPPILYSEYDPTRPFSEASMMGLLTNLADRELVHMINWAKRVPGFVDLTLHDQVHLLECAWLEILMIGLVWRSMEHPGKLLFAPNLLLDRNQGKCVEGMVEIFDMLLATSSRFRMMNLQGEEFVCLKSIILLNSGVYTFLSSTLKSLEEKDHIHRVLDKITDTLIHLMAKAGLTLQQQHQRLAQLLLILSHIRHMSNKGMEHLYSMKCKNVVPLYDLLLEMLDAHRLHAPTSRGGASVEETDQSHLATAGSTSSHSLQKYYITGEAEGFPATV
Estrogen receptor beta (Homo sapiens), sequence (Q92731 whole entry, looked up): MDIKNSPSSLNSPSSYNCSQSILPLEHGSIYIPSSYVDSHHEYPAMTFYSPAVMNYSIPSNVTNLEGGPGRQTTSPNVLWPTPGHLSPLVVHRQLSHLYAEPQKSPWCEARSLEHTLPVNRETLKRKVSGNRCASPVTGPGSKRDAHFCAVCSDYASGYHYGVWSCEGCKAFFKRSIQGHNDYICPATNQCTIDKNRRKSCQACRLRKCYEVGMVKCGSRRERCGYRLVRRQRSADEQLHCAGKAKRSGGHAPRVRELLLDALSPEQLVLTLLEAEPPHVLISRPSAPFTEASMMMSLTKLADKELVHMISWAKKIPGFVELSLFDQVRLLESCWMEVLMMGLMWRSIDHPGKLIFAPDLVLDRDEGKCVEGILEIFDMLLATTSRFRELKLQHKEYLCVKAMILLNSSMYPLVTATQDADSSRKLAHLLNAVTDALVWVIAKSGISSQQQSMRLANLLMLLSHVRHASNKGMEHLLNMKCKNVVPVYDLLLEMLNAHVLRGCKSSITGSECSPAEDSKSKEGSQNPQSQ

Structure (SMILES) | Potency [1] | Potency [2] | Potency [3] | Potency [4] | Potency [5] | Potency [6] | Potency [7] | Potency [8] | Potency [9]
CN(C)CCCN1c2ccccc2CCc2ccccc21 | inactive | inactive | inactive | inactive | inactive | 8.63 µM (active) and 4.73 µM (active) |  |  | 
CCCCCCCCCCCC(=O)N(CC)CC | inactive | inactive | inactive | inactive | inactive | inactive |  |  | 
CC(=O)Nc1ccc(O)cc1 | inactive | inactive | inactive | inactive | inactive | inactive | inactive |  | 
O=C1NC2CCCCN2C12CCN(CCCN1c3ccccc3CCc3ccc(Cl)cc31)CC2 (configuration not stated) | inactive | inactive | 26.6 µM (active) | 29.8 µM (active) | inactive | 21.1 µM (active) |  | inactive | 
CC(C)OC(=O)c1cc(C(=O)OC(C)C)cc([N+](=O)[O-])c1 |  | inactive |  | inactive | inactive |  | inactive |  | 
O=Nc1ccc(NO)cc1 |  | inactive |  |  |  | 14.2 µM (active) |  |  | 50.5 µM (active)
CCCCCCCC/C=C\CCCCCCCC(=O)NCc1ccc(O)c(OC)c1 | inactive | inactive | inactive | inactive | inactive | inactive | inactive |  | 
Oc1c(Br)cc(Br)c2cccnc12 | inactive | inactive | 7.5 µM (active) |  | inactive | 2.37 µM (active) | inactive |  | 
C=CC(=O)OCC(O)COc1ccccc1 (configuration not stated) |  |  | 27.3 µM (active) | inactive | inactive | inactive |  | inactive | inactive
CSc1c(Cl)c(Cl)c(Cl)c(Cl)c1Cl | inactive | inactive | inactive | inactive | inactive | inactive |  | inactive | 
CCC(=O)OCCc1ccccc1 | inactive | inactive |  |  | inactive |  |  | inactive | inactive
Cc1cc(Nc2ccc(O)cc2)ccc1N |  |  | 30.5 µM (active) | 24.2 µM (active) | inactive |  |  | inactive | 
c1cc2c3c(c1)ccc1cccc(c13)C2 | inactive | inactive | inactive | inactive | inactive |  |  | inactive | 
CC(C)(C)CC(C)(C)c1ccccc1O | inactive |  | 54.8 µM (active) | 48.8 µM (active) | inactive | 27.4 µM (active) |  |  | 
CC(C)(c1cc(Br)c(O)c(Br)c1)c1cc(Br)c(O)c(Br)c1 | inactive | inactive | inactive |  | inactive | 60.9 µM (active) and 64.9 µM (active) |  |  | 
CC1CCCCN1CCCOC(=O)c1ccc(OC2CCCCC2)cc1 (configuration not stated) | inactive | inactive | inactive | inactive | inactive |  |  | inactive | 
Cc1cccc(Br)c1 | inactive | inactive | inactive |  | inactive | 27.4 µM (active) |  |  | 
O=C1Nc2ccc(Cl)cc2[C@@](C#CC2CC2)(C(F)(F)F)O1 | inactive | inactive | inactive | inactive | inactive |  |  | inactive | 
SCCCCCCCCS |  | inactive | inactive |  | inactive | inactive |  |  | 
Cc1occc1SSc1ccoc1C | inactive | inactive | inactive | inactive | inactive |  |  | inactive | 
Cc1nc(Nc2ncc(C(=O)Nc3c(C)cccc3Cl)s2)cc(N2CCN(CCO)CC2)n1 | inactive | inactive | 0.075 µM (active) |  | inactive | inactive |  | inactive | 
